Values joined by “and” are separate entries in the source; they are usually repeats but may differ in a detail not shown here. Equal entries are not always repeated. Screen size: about 650,000 compounds; about 6,800 (1%) were called active. Rule as the data show it: active = activation above about 4.9%; inactive = the rest. This excerpt belongs to a sample that is enriched for actives. Some compounds were tested as several samples or in several runs, with calls that do not always agree.
Each compound was assayed against G-protein coupled receptor 151 (Homo sapiens) (UniProt Q8TDV0) (assay: activates the human receptor GPR151, primary screen, cell-based, PathHunter beta-arrestin, luminescence (AID 1508602;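 also: 0% = median of compound wells and 100% = cells with positive control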)). Details: PathHunter beta-arrestin GPR151 cells, at 11.2 µM, stronger effect = higher value.
Sequence of G-protein coupled receptor 151 (Homo sapiens) (Q8TDV0 whole entry, looked up): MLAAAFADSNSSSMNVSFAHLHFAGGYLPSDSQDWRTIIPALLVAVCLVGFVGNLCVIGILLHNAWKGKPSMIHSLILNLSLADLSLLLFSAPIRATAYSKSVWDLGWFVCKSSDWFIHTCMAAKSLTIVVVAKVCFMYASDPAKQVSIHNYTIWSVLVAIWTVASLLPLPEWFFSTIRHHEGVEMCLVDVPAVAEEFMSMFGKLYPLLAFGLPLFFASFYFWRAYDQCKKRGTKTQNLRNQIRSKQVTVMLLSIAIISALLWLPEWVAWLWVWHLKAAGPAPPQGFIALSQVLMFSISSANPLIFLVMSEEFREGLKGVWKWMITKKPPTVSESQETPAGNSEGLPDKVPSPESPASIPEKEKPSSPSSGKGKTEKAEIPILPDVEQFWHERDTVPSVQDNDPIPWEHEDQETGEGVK
For `Cc1ccc(C(=O)N/N=C\c2ccccc2O)cn1`, the activation was -0.843% (inactive).
`CCCCOc1ccccc1CNCC` was tested, and the activation was 6.95% (active).
In the case of `NC(=O)c1ccnc(N2CCc3ccccc3C2)c1`, the activation is reported as 0.149% (inactive).
`COc1ccc(NC(=S)N2CCN(S(=O)(=O)c3ccc(F)cc3)CC2)c(OC)c1` was tested, and the activation was 8.74% (active).
For `Cc1nc(NC(=O)C23CCC(C)(C(=O)O2)C3(C)C)sc1C` (stereo not drawn), the activation was -1.28% (inactive).
In the case of `CCN(CC)c1nc(Nc2cc(OC)c(OC)c(OC)c2)nc(N2CCOCC2)n1`, the activation is reported as 5.49% (active).
In the case of `COc1ccc2nc(/C(C#N)=C\c3cc4c(cc3OC)OCO4)[nH]c2c1`, the activation is reported as 5.68% (active).
For `CCC(C(=O)N1CCCCC1)n1c(C)c2cnn(-c3ccccc3)c(=O)c2c1C` (stereo not drawn), the activation was 5.32% (active).
With `CCc1ccc(N2N=C(C)/C(=C\c3ccc(-c4ccc5c(c4)C(=O)NC5=O)o3)C2=O)cc1` the activation was 6.36% (active).
In the case of `O=C(Nc1ccc(N2CCOCC2)cc1)c1ccc2nc(Nc3ccncc3)sc2c1`, the activation is reported as 0.271% (inactive).
`O=C(c1ccc(CNS(=O)(=O)c2ccc(Cl)cc2)cc1)N1CCCC1` was tested, and the activation was 6.5% (active).
For `Clc1ccccc1C1C=C(c2ccc(I)cc2)Nc2nnnn21` (stereo not drawn), the activation was 13.5% (active).
With `COc1cccc(CNC(=O)Cn2c(=O)oc3ccccc32)c1` the activation was -1.36% (inactive).
For `O=C(Nc1cccc(Oc2ccc(C(=O)O)c(C(=O)O)c2)c1)c1cccs1`, the activation was -1.23% (inactive).
With `COc1ccc(C2Nc3ccccc3C(=O)N2c2ccc(C)cc2)cc1COc1ccc(Cl)cc1` (stereo not drawn) the activation was 2.56% (inactive).
For `COC(=O)NNC(=S)Nc1cc(S(=O)(=O)N(C)C)ccc1C`, the activation was 6.15% (active).
`Cc1ccc(NC(=O)CSc2nnc(-c3ccc(N)cc3)n2C)cc1Cl` was tested, and the activation was 5.78% (active).
For `COC(=O)C1(C)NC(c2ccc(C)cc2)C2C(=O)N(c3ccc(F)cc3)C(=O)C21` (stereo not drawn), the activation was -0.111% (inactive).
In the case of `CN1C(=O)NC(=O)/C(=C\c2ccc(-c3ccc(Br)c(Cl)c3)o2)C1=O`, the activation is reported as -0.645% (inactive).
For `COc1ccc(/C=N/N=C2/NC(=O)CS2)c(OC)c1`, the activation was -0.156% (inactive).
With `Oc1ccc(Cn2cc[nH]c2=S)cc1` the activation was 8.86% (active).
With `O=C1CC(c2nc3ccccc3n2CC(O)COc2ccccc2)CN1c1ccccc1` (stereo not drawn) the activation was 1.94% (inactive).
In the case of `CCCc1cc2c(=O)c(-c3ccc4c(c3)OCO4)coc2cc1O`, the activation is reported as 0.792% (inactive).
In the case of `COCCNc1nc2nonc2nc1N1CCC(N2C[C@@H](C)O[C@@H](C)C2)CC1`, the activation is reported as -0.822% (inactive).
With `COc1ccccc1C(=O)N1CCNC(=O)C1CC(=O)Nc1ccc(Cl)cc1` (stereo not drawn) the activation was -1.89% (inactive).
With `Cc1ccc2nc(SCc3ccccc3)nc(=O)n2c1` the activation was 1.52% (inactive).
In the case of `O=C(Cn1c(=O)n(Cc2ccc3c(c2)OCO3)c(=O)c2cccnc21)Nc1ccc(F)cc1`, the activation is reported as -0.979% (inactive).
`CCc1nn(CCCN2CCN(c3cccc(Cl)c3)CC2)c(=O)n1CCOc1ccccc1` was tested, and the activation was 5.41% (active) and -0.0264% (inactive) and -0.848% (inactive).
For `O=C(CN1C(=O)COc2ccc(Cl)cc21)Nc1ccccc1F`, the activation was 0.859% (inactive).
For `COc1ccccc1NC(=O)Nc1ccnn1C1CCN(C(=O)CCc2ccccc2)CC1`, the activation was 0.323% (inactive).
`COc1ccc(-c2noc(N3CCCC(C(=O)NCCCN4CCC(C)CC4)C3)n2)cc1` (stereo not drawn) was tested, and the activation was -1.28% (inactive).
In the case of `CO[C@@H]1COC(=O)[C@@H](C)COC(=O)[C@H](C)NC(=O)C/C=C/[C@H]1C`, the activation is reported as 1.97% (inactive) and 5.04% (active).
With `CC12c3ccccc3C(c3ccccc31)C1C(=O)N(c3cccc(C(F)(F)F)c3)C(=O)C12` (stereo not drawn) the activation was 1.26% (inactive).
In the case of `Cc1ccc(-c2nc(CCNC(=O)c3cccs3)cs2)cc1`, the activation is reported as -1.14% (inactive).
For `COc1ccccc1C1N=C(c2ccc(C)cc2)CC(c2cc(Cl)ccc2O)N1` (stereo not drawn), the activation was 1.39% (inactive).
In the case of `CCc1nnc2n1N(C(C)=O)C(c1ccc3c(c1)CCCC3)=C(C(C)=O)S2`, the activation is reported as 8.6% (active).
`Cc1sc(NC(=O)CN(C(=O)c2cccc(F)c2)C2CCCC2)c(C(N)=O)c1C` was tested, and the activation was 0.439% (inactive).
In the case of `CCCCc1ccc(N=Cc2nc(-c3cccc4ccccc34)oc2O)cc1`, the activation is reported as 7.67% (active).
In the case of `COCCn1c(=NC(=O)c2c(C)cnn2C)sc2cc(Cl)ccc21`, the activation is reported as -0.961% (inactive).
`O=C(N/N=C\c1ccc(I)o1)c1ccc(Br)cc1` was tested, and the activation was 1.14% (inactive).
`CCCCC(CCCC)=N/N=C1\NC(=O)C(CC(=O)O)S1` (stereo not drawn) was tested, and the activation was -1.58% (inactive).
`CC(=O)C1=C(c2ccc(C(C)(C)C)cc2)N(C(C)=O)n2cnnc2S1` was tested, and the activation was 0.857% (inactive).
For `O=C(Nc1nc2ccccc2[nH]1)c1cc(Cl)ccc1Cl`, the activation was -5.18% (inactive).
In the case of `O=C(COc1ccc(Cl)cc1)Nc1ccc(F)c(F)c1`, the activation is reported as 0.102% (inactive).
For `Cc1sc2nc(CN(C(=O)C3CC3)C3CCCC3)[nH]c(=O)c2c1C`, the activation was 0.605% (inactive).
`COC1(C(F)(F)F)NC(=O)N(c2ccccc2)C1=O` (stereo not drawn) was tested, and the activation was -1.06% (inactive).
For `Cn1nc2c(nc1=O)[nH]c1ccccc12`, the activation was -0.513% (inactive).
`CCN(CC)S(=O)(=O)c1ccc(NC(=O)c2ccc(F)cc2)cc1` was tested, and the activation was -0.476% (inactive).
In the case of `CC(C)COC(=O)c1ccc(NC(=O)C2C3C=CC(C3)C2C(=O)O)cc1` (stereo not drawn), the activation is reported as 6.08% (active).
With `Cc1ccccc1-n1nc2c(c1NC(=O)C1CC1)CSC2` the activation was 1.82% (inactive).
In the case of `CCOC(=O)N1CCN(C(=O)CSc2nnc(-c3ccc(OC)cc3)o2)CC1`, the activation is reported as -0.713% (inactive).
In the case of `C/C(=N\NC(=O)CNC(=O)c1ccccc1Br)c1ccccc1`, the activation is reported as -0.31% (inactive).
In the case of `COc1cccc(C2SCC(=O)N2c2cccc(C)c2)c1OC` (stereo not drawn), the activation is reported as 5.36% (active).
In the case of `Cc1ccc(NC(=O)CCNS(=O)(=O)c2ccc3c(c2)c(=O)n(C)c(=O)n3C)nc1`, the activation is reported as -0.3% (inactive).
`NCCCC[C@@H]1NC(=O)[C@H]2CN(C(=O)OCc3ccccc3)CCN2C1=O` was tested, and the activation was -0.551% (inactive).
In the case of `CCn1c(C)c(CCC(=O)NN2CCOCC2)c(=O)n2nc(-c3ccccc3OC)cc12`, the activation is reported as -0.283% (inactive).
For `O=C1CSC(c2ccccc2Br)N1c1ccc(F)c(Cl)c1` (stereo not drawn), the activation was -1.29% (inactive).
In the case of `Cc1cc(S(=O)(=O)n2cc(-c3cccc(F)c3)c(N)n2)ccc1F`, the activation is reported as 0.532% (inactive).
`O=C(N/N=C/c1cccc(Cl)c1Cl)c1ccc(O)cc1` was tested, and the activation was 0.598% (inactive).
For `COc1cc(/C=C/C(=O)O)ccc1OCc1ccccc1F`, the activation was -0.0946% (inactive).
With `O=C(CCC1=NS(=O)(=O)c2ccccc2N1)N1CCN(c2ccccc2)CC1` the activation was 0.684% (inactive).
With `CC(C)CC(=O)N1CCc2ccccc2C1` the activation was -1.1% (inactive).
For `Cc1ccc(N2C(=O)CC(N3CCC(Cc4ccccc4)CC3)C2=O)cc1Cl` (stereo not drawn), the activation was -0.328% (inactive).
`CCOC(=O)c1cccc(NC(=O)/C=C/c2ccc(Cl)cc2)c1` was tested, and the activation was -0.517% (inactive).
`Cc1ccc(S(=O)(=O)N/N=C/c2ccc(N(C)C)c(Br)c2)cc1` was tested, and the activation was -1.16% (inactive).
`CCOc1ccccc1/C=C1/NC(=S)NC1=O` was tested, and the activation was 0.436% (inactive).
For `CC1CCN(CCCNc2nc(=S)[nH]c3ccccc23)CC1`, the activation was -3.01% (inactive).
In the case of `COc1ccc(S(=O)(=O)N(C)CC(=O)Nc2cccc(C(F)(F)F)c2)cc1OC`, the activation is reported as 1.26% (inactive).
With `COc1ccccc1C(=O)N1CCN2C(=O)CN(C)C(=O)[C@H]2C1` the activation was 1.54% (inactive).
For `O=C(c1ccccc1)N1CCCCC(Sc2ncnc3sc4c(c23)CCCC4)C1=O` (stereo not drawn), the activation was 5.26% (active).
`COC(=O)CN1C=C(C(=O)OC)C(c2ccc(OC)c(O)c2)C(C(=O)OC)=C1` was tested, and the activation was 6.57% (active).
`O=C(NC1CCCCCC1)c1ccc(NS(=O)(=O)c2cccs2)cc1` was tested, and the activation was 2.64% (inactive).
`Nc1ncnc(Oc2ccccc2Cl)c1[N+](=O)[O-]` was tested, and the activation was 1.64% (inactive).
In the case of `COc1ccc(NC(=O)CCC(=O)N/N=C/c2ccccc2Cl)cc1`, the activation is reported as 0.396% (inactive).
For `CCOC(=O)c1ccc(-n2c(C)c(C)n3c4c(=O)n(CC)c(=O)n(C)c4nc23)cc1`, the activation was 1.57% (inactive).
With `COc1cccc(/C=N/NC(=O)CC23CC4CC(CC(C4)C2)C3)c1O` the activation was 0.719% (inactive).
For `COc1cccc(-c2ccccc2NC(=O)C2CCN(C3CCOCC3)CC2)c1`, the activation was 0.21% (inactive).
`CCN1CCN(C(C)C(=O)Nc2cc(C)on2)CC1` (stereo not drawn) was tested, and the activation was -5.25% (inactive).
For `CC(C)(C)c1ccc(C(=S)NCCCn2ccnc2)cc1`, the activation was 1.31% (inactive).
`COC(=O)c1ccccc1NC(=O)c1ccc(CN(c2ccc(C)c(C)c2)S(C)(=O)=O)cc1` was tested, and the activation was -0.0331% (inactive).
With `CC(C)C[C@H]1NC(=O)[C@@H]2C[C@H](NCc3ccccc3)CN2C1=O` the activation was 2.09% (inactive).
With `Cc1cccc(C(=O)Nc2ccc(C(=O)Nc3ccc(C(=O)Nc4ccccc4C)cc3)cc2)c1` the activation was 2.61% (inactive).
`COc1ccccc1-n1c(C)nc2cc(C(=O)NCc3ccc4c(c3)OCO4)ccc21` was tested, and the activation was -0.911% (inactive).
With `CC(C)NC(=O)CSc1nccn1Cc1ccco1` the activation was 0.992% (inactive).
For `Oc1ccc(-c2cnc3ccc(NC4CCOCC4)nn23)cc1`, the activation was -0.504% (inactive).
For `Cc1cc(CN(C)Cc2nc(NCC3CCCO3)c3ccc(Cl)cc3n2)on1` (stereo not drawn), the activation was -0.552% (inactive).
With `Nc1nnc(SCC(=O)OCC(=O)NCc2ccccc2)s1` the activation was -1.05% (inactive).
`Cc1ccc(/C=N/Nc2nc3c(c(=O)[nH]c(=O)n3C)n2CC(O)COC(C)C)cc1` (stereo not drawn) was tested, and the activation was -0.049% (inactive).
For `Nc1[nH]c(=O)[nH]c(=O)c1N=Nc1cccc(Br)c1`, the activation was -1.15% (inactive).
With `Cc1cccc(C(=O)OCC(=O)NC(=O)NCc2ccccc2)c1C` the activation was 0.774% (inactive).
`CN1CCN(C(=O)c2ccc(-c3nc(NCc4ccccc4)c4ncn(Cc5ccc(C(F)(F)F)cc5)c4n3)cc2)CC1` was tested, and the activation was 0.228% (inactive).
`COc1ccc(N2C(=O)C3CCCN3C2c2cc(OC)c(OC)cc2OC)cc1` (stereo not drawn) was tested, and the activation was -1.11% (inactive).
With `Cc1ccc(NC(=O)c2cccc(N(C)C)c2)cc1NC(=O)c1ccc(O)cc1` the activation was 8.84% (active).

— PubChem BioAssay AID1508602 (The Scripps Research Institute Molecular Screening Center, 2020)
